# SW480 rereplic: induces DNA re-replication in SW480 colon adenocarcinoma cells; SW480 DNA re-replication, Hoechst DNA content imaging, 48 h; Potency, µM (titrated, usually from 46.1 µM), without a hit: at the top dose re-replication activation, usual class: activators; 340,000 tested, 1.8% active; note: potency is the fitted concentration of half-maximal effect; % of control where 0% means no effect; nearly all actives have a fitted effect of over 55% in size
#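 Per well, 250 cells were exposed to pinned compound for 48 hr. Nuclear DNA was visualised with Hoechst (40 min, 37 C) and total object intensity recorded by fluorescence scanning.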
# KB-V1 MDR tox: KB-V1 MDR subline cytotoxicity; KB-V1 MDR cells viability, CellTiter-Glo, 72 h; Potency, µM (series often up to 46.1 µM), usual class: cytotoxic; 400,000 tested, 3.4% active; note: potency is the fitted concentration of half-maximal effect; % is set by controls: 0 for no effect and ±100 for the full control effect; nearly all actives have a fitted effect of over 60% in size
#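 In this primary screen, KB-V1 cells overexpressing P-gp are incubated with library compounds (lowest to highest concentration) for 72 h at 37 degrees C before a luminescent ATP viability read.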
# Giardia killer: kills Giardia lamblia | Giardia lamblia trophozoite viability | 340,000 tested, 0.15% active | activity change, % at 7.66 µM, hits read low | AID 540267; in the data active = activity change below about -80%; inconclusive = between about -30% and that limit;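 note: parasites exposed to compound for two days anaerobically before the ATP read; % is set by controls: 0 for no effect and ±100 for the full control effect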
#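 Compounds were tested on trophozoites seeded at 100 cells/well and held 48 hrs at 37 deg C anaerobically. An ATP-based luminescent kit measured the remaining live cells.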
# S-ASM inh: blocks human secretory acid sphingomyelinase. P17405. placental ASM, HMU-PC fluorogenic substrate, 60 min. 340,000 tested, 0.006% active. Potency, µM (doses to about 57.5 µM), for inactives: at the top dose activity change, negative = inhibition, actives largely listed as inhibitors. AID 504937; note: potency is the fitted concentration of half-maximal effect
# Target sequence (P17405 47-631 limits assumed): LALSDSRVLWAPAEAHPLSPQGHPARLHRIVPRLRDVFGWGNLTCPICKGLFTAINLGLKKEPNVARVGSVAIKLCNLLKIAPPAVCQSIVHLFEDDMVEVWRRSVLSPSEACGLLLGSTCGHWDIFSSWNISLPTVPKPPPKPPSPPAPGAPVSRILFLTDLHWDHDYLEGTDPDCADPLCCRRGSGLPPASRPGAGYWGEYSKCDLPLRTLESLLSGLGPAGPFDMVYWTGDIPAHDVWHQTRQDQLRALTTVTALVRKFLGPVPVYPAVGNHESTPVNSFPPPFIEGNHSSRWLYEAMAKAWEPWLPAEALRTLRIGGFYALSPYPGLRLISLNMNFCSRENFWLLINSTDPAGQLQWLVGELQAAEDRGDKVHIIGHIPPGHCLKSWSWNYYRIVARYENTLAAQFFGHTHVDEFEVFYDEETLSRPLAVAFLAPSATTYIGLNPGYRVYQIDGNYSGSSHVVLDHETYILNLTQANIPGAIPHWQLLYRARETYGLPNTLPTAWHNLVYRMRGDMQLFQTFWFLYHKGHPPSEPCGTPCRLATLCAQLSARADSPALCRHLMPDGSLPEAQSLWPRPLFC
#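 Human placenta-derived ASM preincubated with compound 10 min at room temperature, then reacted with 9 uM (final) fluorogenic HMU-PC substrate for 60 min at 37 C. Stop solution raises pH to 10; fluorescence read at Ex 386/Em 447 nm.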
# KB-3-1 cytotox: KB-3-1 parental cell cytotoxicity; 400,000 tested, 1.4% active; KB-3-1 viability, CellTiter-Glo ATP luminescence, 72 h; Potency, µM (doses to about 46.1 µM), usual class: cytotoxic; AID 1347075; note: potency is the fitted concentration of half-maximal effect; % is set by controls: 0 for no effect and ±100 for the full control effect; nearly all actives have a fitted effect of over 60% in size
#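 Viability of parental KB-3-1 cells, measured by CellTiter-Glo luminescence, followed a 72 h incubation at 37 °C with pinned compounds in phenol-red-free DMEM containing 10% FBS.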
# MCF10A rereplic: induces DNA re-replication in MCF 10a normal breast cells | MCF 10A DNA re-replication, Hoechst nuclear intensity, 48 h | Potency, µM (titrated, usually from 46.1 µM), without a hit: at the top dose activity, positive = re-replication, usual class: activators | 350,000 tested, 2.9% active; note: potency is the fitted concentration of half-maximal effect; % of control where 0% means no effect; nearly all actives have a fitted effect of over 50% in size
# Starred values were filed as active, the others as inactive; i = inactive; ? = inconclusive; . = no result shown; [ ] = remark or other dose. Rows were chosen to be rich in hits. Some 6.9% of all compounds tested hit in one or more screens of this group. Unless noted, calls come from the whole dose curve; as a rule, active = well fitted curve in the direction sought with a large enough effect; inconclusive = small, poorly fitted or top-dose-only effect, or another doubt; inactive = no such curve, though single readings can be large; an effect the other way counts as inactive or inconclusive.
SMILES,SW480 rereplic,KB-V1 MDR tox,Giardia killer,S-ASM inh,KB-3-1 cytotox,MCF10A rereplic
CCCOc1ccc(OC(=O)c2c(-c3ccccc3Cl)noc2C)cc1,.,i,.,.,i,.
CN1CCN(c2ccccc2NC(=O)COc2ccc(Br)cc2)CC1,-10.6%,20.6µM*,-6.5,0.6%,i,?
CCn1c2ccccc2c2cc(NC(=O)CSc3nnc(-c4cccc(F)c4)o3)ccc21,?,11.6µM*,-0.9,-10.4%,7.31µM*,5.17µM*
COc1ccccc1N(CC(O)Cn1ccnc1C)S(=O)(=O)c1ccc(C)cc1 (centres undefined),?,i,0.1,0.6%,?,?
COCc1cc(C)nc2sc(C(=O)Nc3ccc(OC(F)(F)F)cc3)c(N)c12,.,i,.,.,i,.
O=C(Cn1cc(S(=O)(=O)Cc2ccccc2)c2ccccc21)Nc1ccccc1,-2.1%,18.4µM*,14.2,-0.1%,i,22.4%
Cc1c(O)ccc2c3c(c(=O)oc12)CCCC3,-2.1%,16.4µM*,23.8,i,?,?
Cc1ccc(CS(=O)(=O)CCC(=O)NCc2ccccc2Cl)cc1,?,?,1.5,3.6%,i,0.7%
Cc1cc(-c2ccccc2)n(-c2ccc(C(=O)N3CCN(c4ncccn4)CC3)cc2)n1,19.9%,2.91µM*,22.8,-3.3%,?,27.8%
CC(=O)Oc1ccc(C(=O)COC(=O)CNC(=O)COc2ccccc2C)cc1,.,i,?,.,i,.
CCS(=O)(=O)c1ncc(Cl)c(C(=O)Nc2ccc(S(=O)(=O)N3CCCC(C)C3)cc2)n1 (centres undefined),7.31µM*,5.8µM*,-9.4,-5.5%,3.66µM*,2.59µM*
COc1cccc(/C=N/n2c(=S)n(C)c3ccccc32)c1OC,-15.8%,i,0.3,-7.1%,i,4.5%
CC(=O)Oc1ccc2c(c1)CCC1C2CCC2(C)C(OC(C)=O)CCC12 (centres undefined),-0.5%,10.3µM*,11.3,?,?,?
CC(=O)N1Cc2cc(C(=O)NCC(F)(F)F)nc(-c3cccc(-c4cc5ccccc5o4)c3)c2[C@@H]1CCO,.,23.1µM*,.,.,?,.
COc1ccc(NC(=O)c2ccccc2SC)cc1,0.6%,i,2.8,-0.7%,i,-2.9%
CCOc1ccc(NC(=O)COC(=O)c2c(OC)cccc2OC)cc1,-5.9%,i,20.3,-0.5%,i,1.2%
CCOC(=O)c1ccc(NC(=O)Nc2ccc3c4c(cccc24)C(=O)N3CC)cc1,6.6%,i,1.9,-2.5%,i,23.1µM*
COc1cccc(NC(=O)C2(C)CCN2Cc2ccc(OC(C)C)cc2)c1 (centres undefined),.,?,.,.,i,.
Cc1ccc(-c2nn(-c3ccccc3)cc2/C=C/C(=O)Nc2nccs2)cc1,3.1%,i,-3.5,i,i,?
COc1ccccc1N(C)S(=O)(=O)c1ccc(C(=O)N(C)Cc2ccc(Cl)s2)cc1,2.6%,.,-1.9,-1.2%,.,25.9µM*
COc1ccc(NC(=O)c2cccc(OC(=S)N3CCOCC3)c2)cc1,-6.8%,16.4µM*,2.5,-3.1%,i,-2.1%
CN1CCN(C(=O)C2CCCCC2)CC1,2.3%,.,.,.,.,1.4%
Cc1ccc2nc(Cl)c(/C=N/NC(=O)CN3CCOCC3)cc2c1,-26.0%,i,12.9,0.7%,i,-3.5%
CCc1nc(N)c(C#N)c(-c2ccc(F)cc2)c1C,-5.4%[9.22 µM],i,-9.5,-0.9%,i,-1.8%
COc1ccc(-c2c(-c3cccc(C)c3)oc3ccc(-c4ccc5c(c4)OCO5)cc23)cn1,1.5%,i,2.2,7.2%,i,-28.5%
SMILES,SW480 rereplic,KB-V1 MDR tox,Giardia killer,S-ASM inh,KB-3-1 cytotox,MCF10A rereplic
COC1C=CC=C(C)C(=O)NC2=CC(=O)C(N)=C(CC(C)CC(OC)C(O)C(C)C=C(C)C1OC(N)=O)C2=O (centres undefined),0.231µM*,i,-24.3,-1.2%,i,64.4%
O=C(NC1CCCCCC1)c1ccc(S(=O)(=O)NCc2ccco2)cc1,-2.9%,20.6µM*,-5.1,-2.2%,i,4.6%
CCN([C@H](CO)CC(C)C)S(=O)(=O)c1ccccc1,-31.7%,i,11.4,-3.1%,i,8.6%
O=C(Nc1nc(-c2cc(Cl)sc2Cl)cs1)c1ccc(Br)s1,-7.0%,?,8.4,-0.5%,20.6µM*,?
Cc1nn(C)c(C(=O)Nc2ccn(Cc3c(F)c(F)cc(F)c3F)n2)c1[N+](=O)[O-],-0.8%,13µM*,?,5.7%,i,12.3%
CN(C)S(=O)(=O)c1ccc(-c2cn3ccccc3n2)cc1,-1.8%,16.4µM*,?,-0.8%,i,3.5%
CCOc1ccc2[nH]c3c(NCCCOC)ncnc3c2c1,-19.5%,i,28.3,5.3%,i,7.8%
CN(Cc1ccccc1)S(=O)(=O)c1ccc(Cl)c(C(=O)NCc2ccncc2)c1,8.4%,?,10.5,2.6%,i,19.5%
COc1cc(C2CC(=O)Oc3cc4c(cc32)OCO4)cc(OC)c1OC (centres undefined),-2.1%,i,-17.3,-0.4%,i,-26.7%
COc1ccc(N/C(N)=N/c2nc(CSc3ccc(Cl)cc3)cc(=O)[nH]2)cc1,-0.6%,i,-2.2,-3.8%,i,8.0%
COc1cccc2sc3cc(NCCCN4CCOCC4)ccc3c(=O)c12,28.9%,i,4.0,i,i,18.4µM*
O=S(=O)(CC(CN1CCCC1)N1CCCC1)c1ccc2ccccc2c1 (centres undefined),10.3µM*,?,-3.7,-6.1%,11.6µM*,11.6µM*
O=C(NCCc1ccccc1)C1Cc2c(-c3ccccc3Oc3ccccc3)ccnc2O1 (centres undefined),.,?,.,.,i,.
COC(=O)C1(C(=O)OC)c2ccccc2N(S(=O)(=O)c2ccc(C)cc2)C1CC(=O)c1ccccc1 (centres undefined),.,?,.,.,i,.
O=C(COC(=O)c1ccco1)NCCc1ccc(Cl)cc1,-0.3%,?,-3.3,-1.6%,i,2.0%
CNC(=O)/C(C#N)=C/c1c(N(Cc2ccccc2)Cc2ccccc2)nc2c(C)cccn2c1=O,0.2%,23.1µM*,3.3,14.5%,16.4µM*,?
CC(=O)Nc1ccc(S(=O)(=O)Nc2nc3ccccc3nc2Nc2ccc(N)cc2)cc1,22.1%,i,11.7,-1.7%,i,-0.5%
CC1CCc2c(sc3ncn4c(SCC(=O)NCc5ccco5)nnc4c23)C1 (centres undefined),-2.4%,i,9.3,-0.4%,i,-7.9%
c1ccc(-c2nnc(-c3ccccn3)nc2NC2CCCCC2)cc1,?,?,7.5,-0.1%,16.4µM*,10.3µM*
CN=C1S/C(=C\c2cc(C)n(-c3ccccc3F)c2C)C(=O)N1C,3.8%,i,-19.5,38.1%,i,20.6µM*
O=C(CSc1ncc(S(=O)(=O)c2ccc(Br)cc2)c(=O)[nH]1)NCc1ccc(Cl)cc1,.,i,.,.,i,.
O=C(Nc1ccc(Br)cn1)c1cnn2c1NC(=C1CC1)C=C2C(F)F,.,i,.,.,?,.
Cc1cc(-c2ccc(/C=N/n3cnnc3)o2)ccc1Cl,-2.8%,i,?,-5.1%,i,-2.0%
COC(=O)/C=C/C(=O)Nc1cccc(C(F)(F)F)c1,?,i,-5.7,3.6%,i,23.1µM*
CCN(CC)c1nc(Nc2ccccc2)nc(Oc2ccc(C(=O)OC)cc2)n1,20.6µM*,?,-11.9,-29.5%,?,?
CC1CCN(C(=O)CN(C)S(=O)(=O)c2cccc3nsnc23)CC1,-3.4%,23.1µM*,27.4,-1.4%,i,1.5%

# High-throughput results (PubChem BioAssay)
